Assay results from PubChem BioAssay AID1053144 (Broad Institute, 2014).
In all, about 3,400 compounds went through this assay and about 160 (4.7%) were called active.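 How the source made its calls: active means fitted curve reaches 30% activation at a concentration no higher than the top valid tested dose, luminescence rising; inconclusive means no clear call, values can overlap the other calls; inactive means signal moving opposite to the expected increase, plus the rest.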 These entries were drawn from the full list. Measured potencies and affinities stand elsewhere.

assay: TCF/LEF reporter activation in neural progenitors – cell-based, iPS-derived NPC, luciferase, Wnt3a, cherry-pick, dose response (AID 1053144); details: Wnt3a EC25, 24 h; series mostly up to 26 µM; activation: at the top concentration;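 further: Wnt3a stimulus is conditioned medium from Wnt3a-transfected mouse L cells at 5% in well; 0% = neutral control wells and 100% = CHIR-99021 positive control wells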

activation, inactive:
O=C(COc1ccc(Cl)cc1Br)NC(=O)NC1CCCC1 14.6%
Cc1ccc(C(=O)Nc2ccc3c(c2)OCO3)cc1Cl 8.71%
O=C(Nc1ccc(F)cc1F)c1cc2ccccc2oc1=O 11.5%
O=C(NCCc1c[nH]c2ccccc12)c1cc(Cl)c2c(c1)OCO2 13.5%
COc1ccc(/C(N)=N/OC(=O)C2CCCCC2)cc1 9.93%
Cc1ccc(NC(=O)c2sccc2C)cc1[N+](=O)[O-] 11.7%
Cc1cccnc1NC(=O)c1cc2ccccc2oc1=O 7.56%
COc1ccc(-c2nc3c4ccccc4[nH]c(=O)n3n2)cc1 8.52%
O=C(Nc1nccs1)c1sc2cc(Cl)ccc2c1Cl 0.675%
O=C(NCC(=O)N1CCCCC1)c1sc2ccccc2c1Cl 12.8%
C/C(=C\c1ccccc1)C(=O)NCc1ccco1 8.95%
O=C(NN1C(=O)C2C3c4ccccc4C(c4ccccc43)[C@@H]2C1=O)c1ccccc1 (some centres undefined) 1.36%
CN(CC(=O)Nc1ccc(F)cc1)C(=O)COC(=O)c1cccc(N(C)C)c1 9.3%
CCOC(=O)c1cccc(COC(=O)c2cccc(-c3nnc(-c4ccccc4)o3)c2)c1 0.153%
COc1ccc(/C=C2\CCC(C3CCCC3)C2=O)cc1OC (centres undefined) 3.68%
Cc1cc(C)n(-c2nc3ccccc3s2)n1 4.91%
CN(C)c1ccc(-c2ccc3c(=O)c4ccccc4n(C)c3c2)cn1 4.76%
O=C(COn1nnc2ccccc21)NCC1CCCCC1 9.79%
O=C(NNS(=O)(=O)c1ccccc1)C1CCN(S(=O)(=O)c2ccccc2)CC1 1.1%
O=C(c1ccc(F)cc1)c1cc2ccccc2o1 10.6%
O=C(Nc1ccccc1)c1cc2ccccc2o1 11.2%
COc1ccc(/C=C2/CCc3ccccc3C2=O)cc1OC 4.77%
Cc1ccc(/C=C/C(=O)c2nc3ccccc3[nH]2)cc1 21.5%
O=C(/C(=C/c1ccc(Cl)cc1)c1nc2ccccc2[nH]1)c1ccccc1 -5.94%
Nc1c(C(=O)Nc2ccc(Cl)cc2)oc2ccccc12 9.62%
CCc1nnc(NC(=O)/C=C/c2ccco2)s1 10%
O=C(/C=C/c1ccco1)Nc1ccccc1C(=O)O 13.5%
CCOc1ccc(CCNC(=O)COC(=O)c2cccc(N(C)C)c2)cc1OCC 18.4%
CCOc1ccc(CCNC(=O)COc2cc(=O)n(C)c3ccccc23)cc1OCC 17.3%
CC(C)(C)c1ccc(/C=C/C(=O)Nc2cccnc2)cc1 14.5%
Cc1cc(C(=O)COC(=O)c2ccc(O)cc2)c(C)n1CC(F)(F)F 19.3%
C(=C\c1cc(/C=C/c2ccccc2)ncn1)/c1ccccc1 8.61%
COc1ccc(C(=O)/C=C/c2ccccc2C(F)(F)F)cc1 17%
CCCCOC(=O)Nc1ccc(N2CCCCC2)cc1 10.5%
COC(=O)c1ccc(NC(=O)Cc2ccccc2)cc1 7.35%
COc1ccc(/C=C(/NC(=O)c2ccccc2Cl)C(=O)O)cc1 0.835%
O=C(O)Cc1sc(Nc2ccccc2)nc1-c1cccs1 11.4%
Cc1nc(Nc2ccccc2)sc1C(=O)c1ccccc1 7.59%
O=C(Nc1ccc(Cl)cc1)Nc1ccccc1C(=O)NCc1ccco1 21.4%
COC(=O)CNc1c(-c2ccccn2)nc2ccc(Br)cn12 4.47%
Cc1ccsc1C(=O)OCc1cc(=O)n2ccsc2n1 15.6%
COc1ccc(NC(=O)c2cccc(OS(=O)(=O)N(C)C)c2)cc1 9.03%
COC(=O)c1ccc(NC(=O)c2cccc(OC)c2)cc1 11%
O=C(/C=C\c1ccco1)Oc1cccc2cccnc12 -5.59%
C(=N\Nc1nccc(-c2cccnc2)n1)/c1ccccc1 8.07%
CC(C)(C)c1cc(C(=O)NNC(=O)c2ccc(C(F)(F)F)cc2)no1 1.66%
COc1ccc(/C=C/C(=O)c2ccccn2)cc1 14.1%
CN(C)c1ccc(/C=C/c2ccncc2)cc1 5.29%
COc1c(OC(C)=O)ccc(/C=C/c2ccc3cccc(OC)c3n2)c1[N+](=O)[O-] -1.16%
CC(=O)Nc1ccc(-c2ccnc3c2CC(C)(C(=O)NC(C)C)O3)cc1 (centres undefined) 0.429%
Cc1ccc(NC(=O)CSc2nccn2Cc2ccco2)c(C)c1 6.3%
Cn1c(CCNC(=O)c2ccco2)nc2cc(NC(=O)c3ccccc3)ccc21 17.2%
CCC(=O)NCCc1nc2cc(NC(=O)c3ccc(Cl)cc3)ccc2n1C 5.88%
Clc1ccccc1Nc1nc(-c2cccnc2)cs1 9.94%
Nc1ccccc1-n1cccc1 20%
Cc1ccc(S(=O)(=O)N2CCCC(C(=O)Nc3ccc(NC(=O)c4ccccn4)cc3)C2)cc1 (centres undefined) 0.501%
Oc1ccc(-c2csc(Nc3ncccn3)n2)c(O)c1 14.6%
COc1ccc(-c2nc3n(c2C)Cc2ccccc2-3)cc1 12.4%
Clc1ccc(-c2nc3n(n2)Cc2ccccc2-3)cc1 1.17%
Cn1c(-c2ccc(F)c(F)c2)cc2onc(-c3ccccc3)c2c1=O 5.39%
NC(=O)C1CCN(C(=O)c2cc3c(s2)CCCCC3)CC1 2.7%
O=C(Nc1nc(-c2ccc3c(c2)OCCO3)cs1)C1CCCC1 16.9%
O=C(Nc1nc(-c2nc3ccccc3s2)cs1)C1CC1 17%
CC(C)(C)c1ccc(NC(=O)c2ccccc2)c([N+](=O)[O-])c1 3.96%
O=C(Nc1ccc2c(c1)OCO2)Nc1ccccn1 13.8%
Cc1ccc(CNC(=O)c2ccc(Cn3cc(-c4ccc(C)cc4)nc3-c3ccncc3)cc2)cc1 8.59%
Clc1ccc(-c2cc(-c3ccccc3)on2)cc1 10.5%
Nc1nc(-c2cc(-c3ccccc3)no2)cs1 9.23%
COc1cccc(OCC(=O)Nc2ccccc2C(N)=O)c1 8.69%
Cc1ccc(OCC(=O)Nc2ccccc2F)cc1 12.7%
Cc1cc(C)c(C#N)c(N2CCSCC2)n1 2.58%
O=C(Nc1cccnc1)c1ccc(Oc2ccccc2)cc1 9.21%
O=C(Nc1ccc(Cl)cc1Cl)c1ccc2c(c1)OCCO2 2.85%
O=C(Nc1ccccc1F)c1ccc2c(c1)OCO2 12.6%
O=C(Nc1ncccc1O)c1ccc2ccccc2c1 8.12%
NC(=O)c1ccccc1NC(=O)c1ccc2c(c1)OCO2 16.1%
Cc1nc(NC(=O)c2ccc3c(c2)OCCO3)ccc1Br 7.19%
COCCn1c(C)cc(C(=O)CSc2nc3ccccc3c(=O)n2Cc2ccco2)c1C 18.6%
Nc1cc([N+](=O)[O-])ccc1OCc1ccccc1 8.87%
O=C(Nc1cc2c(cc1Br)OCCCO2)c1ccccc1 7.2%
C/C(=C\c1ccccc1)C(=O)NCCc1ccccc1 15.1%
CN(CCO)C(=O)c1ccc(-c2nn(C)c(=O)c3ccccc23)cc1 9.07%
O=C(Nc1ccc2c(c1)CCC2)c1cccs1 4.74%
O=C(Nc1cccc(F)c1)Nc1ccc2c(c1)CCC2 6.92%
O=C(CCNC(=O)c1ccc(Cl)cc1)NC1CCCCCC1 10.6%
CCOc1cc(/C=N/NC(=O)CSc2nnc(C)s2)ccc1OCc1ccccc1Cl -1.65%
O=c1c2ccccc2oc2cc(-c3ccc4cc[nH]c4c3)ccc12 7.52%
O=c1oc(CCO)cc2ccc(-c3ccc4[nH]ccc4c3)cc12 13.7%
CC1CCc2c(sc(/N=C/c3ccco3)c2C(N)=O)C1 (centres undefined) 5.79%
Fc1ccc2cc(-c3ccccc3F)ncc2c1 11.3%
Cc1cc(NC(=O)c2ccc(OCC3CCCO3)cc2)ccc1Br (centres undefined) 11.3%
O=C(CSc1nc2ccccc2c(=O)n1NC(=O)c1ccccc1)c1ccc(Cl)cc1 6.68%
O=c1c2ccccc2nc2c3ccccc3c(NCc3ccccn3)nn12 6.04%
Cn1cccc1C(=O)OCC(=O)Nc1ccc2c(c1)OCCO2 2.19%
Cc1ccccc1Cn1nnc(C(=O)Nc2ccc3c(c2)OCCO3)c1N 18%
Fc1ccccc1-c1nc2ccccc2[nH]1 7.36%
CCOC(=O)c1sc(=NC(=O)c2ccc(C)cc2)n(C)c1C 5.95%
CCOC(=O)c1sc(=NC(=O)c2ccccc2)n(C)c1C 12.3%
NC(=O)c1cc(Cl)ccc1OCC(=O)Nc1ccc2c(c1)OCO2 15.9%
Oc1ccccc1/C=N/Nc1cccc2cccnc12 11%
O=C(O)c1ccc(N/N=C/c2cccc3cccnc23)cc1 7.3%
Cc1ccc(C(=O)Nc2cccc(C(=O)N3CCOCC3)c2)cc1 13.5%
Cn1cccc1C(=O)OCC(=O)N1CCc2ccccc21 13.9%
COC(=O)N=Nc1c(O)[nH]c2ccc(Br)cc12 13%
O=C(N=Nc1c(O)[nH]c2ccc(Br)cc12)c1ccco1 8.44%
O=C1CCN(Cc2ccccc2)C=C1c1ccc2ccccc2c1 9.52%
CC(C)=CC(=O)Nc1ccc(Cl)cc1 11.1%
O=C(NCCc1cccc(Cl)c1)c1ccc2c(c1)OCO2 1.66%
O=C(/C=C/c1ccco1)Nc1cccnc1Cl 14.5%
Cc1ccc(-n2nc3ccc(NC(=O)/C=C/c4ccco4)cc3n2)cc1 7.6%
O=C(/C=C/c1ccco1)Nc1cccnc1 3.46%
COc1cccc(NC(=O)/C=C/c2ccco2)c1 15.9%
COc1cccc(-c2cc(C(=O)N3CCCCCC3)no2)c1 3.16%
COc1ccc(-c2cc3nc4n(c(=O)c3s2)CCCCC4)cc1 3.29%
O=C(COc1ccc(F)cc1Cl)NC1CCCCCC1 6.97%
COc1ccc2c(c1)-c1nc(NC(=O)c3ccco3)sc1CC2 13%
N/C(=N\OC(=O)c1ccco1)c1cccnc1 1.97%
COc1ccccc1C(=O)O/N=C(\N)c1ccccn1 7.03%
COc1ccccc1C(=O)O/N=C(\N)c1ccccc1Cl 9.49%
Cc1cccc(C(=O)O/N=C(\N)c2ccc(Cl)cc2)c1 17.3%
COc1ccc(C(=O)O/N=C(\N)c2ccc(Br)cc2)cc1 14.7%
N/C(=N\OC(=O)c1ccco1)c1ccccc1 10.3%
COc1ccc(-c2cc(-c3ccc(C)cc3)n[nH]2)c(O)c1 3.59%
NS(=O)(=O)c1ccc2nc(NC(=O)Nc3ccccc3F)sc2c1 15.6%
